Compound activity deposited in PubChem BioAssay by Bradner/Qi Labs at DFCI.
CBX7 inh = blocks human CBX7 binding to H3K27me3 peptide | AlphaScreen His6-CBX7 / biotin-H3K27me3 peptide binding; hits give low values | normalised signal (fraction of DMSO) (concentration not given with the values) | 1.1% of 66,000 active | AID 1224903; in the data active means normalised signal below about 0.5
Target sequence (O95931 whole entry, looked up): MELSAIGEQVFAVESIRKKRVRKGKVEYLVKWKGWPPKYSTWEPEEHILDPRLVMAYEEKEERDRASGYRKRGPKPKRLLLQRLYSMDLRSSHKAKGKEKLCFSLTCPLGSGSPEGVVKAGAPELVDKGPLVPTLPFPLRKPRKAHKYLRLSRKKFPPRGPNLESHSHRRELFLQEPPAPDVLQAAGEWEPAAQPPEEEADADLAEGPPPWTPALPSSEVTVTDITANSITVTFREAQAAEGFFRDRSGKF
* = called active by the depositor; ! = not confirmed by another sample. Only a selection was taken, and hits are over-represented in it overall.

SMILES | CBX7 inh
Cc1cccn2c(Nc3ccc4c(c3)OCCO4)c(-c3cccc(Cl)c3)nc12 | 0.76
OC1CCCCc2c1[nH]c1ccc(C3CCCCC3)cc21 (stereo unspecified) | 0.72
c1cncc(-c2nc3ccccn3c2Nc2ccc3c(c2)OCCO3)c1 | 0.9
CC(C)(C)c1ccc2c(c1)N(CC(=O)NCCc1ccccc1)C(=O)CO2 | 0.41*
CCC1CCCCN1S(=O)(=O)c1ccc(C(=O)Nc2nnc(-c3cccc(OC)c3)o2)cc1 (stereo unspecified) | 0.91
CCCCNC(=O)c1cc(=O)n(Cc2ccc(Cl)cc2)c2ccccc12 | 0.99
c1ccc(-c2nnc(-c3ccccn3)nc2-c2ccccc2)cc1 | 0.05*
COc1cccc(CNc2ccc3c(c2)nc(C)n3C)c1 | 1
COc1ccc(OC)c2[nH]c(=O)c(CCNC(=O)c3ccc4ccccc4c3)cc12 | 1.1
O=C(Cc1ccccc1)Nc1c2c(nc3ccccc13)CCC2 | 0.79
COc1cc(Nc2nc(-c3ccc(C4CCCCC4)cc3)cs2)c(OC)cc1Cl | 0.46*!
Cc1oc(-c2ccccc2)nc1C(=O)NCc1cccnc1 | 1
COc1ccccc1-c1c(C)nn2c(NCc3ccccn3)cc(C)nc12 | 0.39*
CCc1cc(-c2[nH]ncc2-c2ccc(F)cc2)c(O)cc1OC | 0.91
COc1cccc(CNc2ccc3c(c2)ncn3C(C)C)c1OC | 0.74
O=C(Nc1ccc(Br)cc1)c1ccccc1C(=O)c1ncc[nH]1 | 1.1
COc1ccccc1NC(=O)CSc1nccn1-c1ccc(Cl)cc1 | 0.51
COc1ccc(-c2cc(C(=O)NC3CCCC3)no2)cc1 | 1.2
Cc1ccc2c(c1)Oc1cc([N+](=O)[O-])cc(Oc3cccc(Cl)c3Cl)c1C(=O)N2 | 0.2*
COCCNc1nc(-c2ccccc2F)nc2ccccc12 | 1.1
Cc1nccc2[nH]c(=O)c(C(=O)NC3CCCCC3)cc12 | 1
Cc1ccc(Nc2nnc(-c3ccc(C)c(S(=O)(=O)NC(C)(C)C)c3)c3ccccc23)cc1 | 0.93
COc1ccc(-c2nn(C)c3sc(C(=O)NCc4ccccn4)cc23)cc1OC | 1
CCOC(=O)c1cnc2ccc(OCC)cc2c1Nc1ccc2c(c1)OCO2 | 0.42*
COc1ccc(CCNc2nc(C)nc3sc(C)c(C)c23)cc1OC | 1
SMILES | CBX7 inh
CCCCNC(=O)CNC(=O)Cn1cnc2c(c1=O)C1CCCCC1S2 (stereo unspecified) | 0.81
Clc1ccc2nc(-c3ccccn3)c(Nc3ccc4c(c3)OCCO4)n2c1 | 0.15*
COc1ccc(N2C(=O)c3ccc(C(=O)Nc4ccccc4C(=O)O)cc3C2=O)cc1 | 1.1
COc1ccccc1Nc1cc(C(F)(F)F)nc2c(OC)ccc(OC)c12 | 0.2*
Cc1cc(C(=O)Nc2ccc(OC(F)(F)F)cc2)no1 | 1
Cc1cc(C)cc(Nc2cc(C(=O)NCC3CCCO3)c3ccccc3n2)c1 (stereo unspecified) | 1
CC(=O)Nc1ccc(C(=O)CSc2n[nH]c(-c3ccncc3)n2)cc1 | 0.66
Cc1ccc(CNC(=O)CN2C(=O)COc3ccc(C(C)(C)C)cc32)cc1 | 1.1
CCn1cnc2cc(NCc3ccc(OC)cc3OC)ccc21 | 0.93
COc1ccc(CN2C(=O)c3cccnc3C2Nc2ccc(C)cc2)cc1 (stereo unspecified) | 0.5
Cc1ccc2c(c1)c(-c1ccccc1)c(-c1ccccc1)n2CC(O)CN1CCCCCC1 (stereo unspecified) | 0.53
CC(C)(C)c1ccc2c(c1)N(CC(=O)NCCCN1CCN(Cc3ccccc3)CC1)C(=O)CO2 | 1
O=C(Nc1ncc(Cc2ccc(Br)cc2)s1)c1ccccc1Cl | 0.91
COc1ccc(NC(=O)CCc2c(C)nc3c(-c4ccccc4)c(C)nn3c2C)cc1OC | 0.68
CCOc1ccc(NC2c3ccccc3C(=O)N2c2cccnc2)cc1 (stereo unspecified) | 0.9
CCc1ccc(NC(=O)CSc2nccn2-c2cccc(C)c2)cc1 | 0.76
Cc1ccc(N2CCN(CC(O)COc3ccc(Br)cc3)CC2)cc1 (stereo unspecified) | 1.2
Cc1ccccc1Nc1c(-c2cccnc2)nc2ccccn12 | 0.9
COc1ccc(-c2nc3ccccc3c(C(=O)NCc3ccc(Cl)cc3)c2C)cc1 | 1
COc1ccc(-c2cc3ccccc3n2CC(O)CN2CCCCC2)cc1 (stereo unspecified) | 0.86
Cc1ccc(-n2ncc(C(=O)Nc3cccc(C)c3C)c2C2CCN(C(=O)OC(C)(C)C)CC2)cc1 | 0.97
Cc1ccc(CNC(=O)CCN2C(=O)COc3ccccc32)cc1 | 1
COc1ccc(OC)c(NC(=O)Nc2ccc3snnc3c2)c1 | 0.84
Cc1ccc(Nc2c(-c3ccccc3)nc3ccccn23)cc1 | 0.98
O=C(Cc1ccc(-n2c(=O)[nH]c3ccsc3c2=O)cc1)NCc1ccc(Cl)cc1 | 0.93
COc1cc(Nc2nc(-c3ccc(-c4ccccc4)cc3)cs2)c(OC)cc1Cl | 0.54
CN(C)c1ccc(Nc2nc(-c3ccccc3)cs2)cc1 | 0.34*
